“And” between values parts separate entries of the source, which are not always exact repeats. Equal values may be shown once. Inconclusive results are not listed. Where a call stands in place of a potency, no number is given. Unmarked numbers belong to inactive results. The source made the active and inactive calls. Calls follow the shape of the dose curve; as a rule, active = well fitted activation curve with a large enough effect in the repeat runs; inconclusive = weak or mixed curves; inactive = flat fitted curve, though single readings scatter.
Assay: A CellTox Green Cytotoxicity Assay to monitor cytotoxicity in HepG2 cells - 32 hour (AID 1224883); also: nearly all actives have a fitted effect of over 50% in size
Details: CellTox Green fluorescence; series mostly up to 76.8 µM
Source text: National Center for Advancing Translational Sciences [NCATS]
NIH Chemical Genomics Center [NCGC]
U.S. Environmental Protection Agency [EPA]
National Institutes of Environmental Health Sciences [NIEHS]
National Toxicology Program [NTP]
Cell-based models are critical for drug discovery. Determining the natural cytotoxic effects resulting from test compounds is an essential research activity. A CellTox Green Cytotoxicity Assay to monitor cytotoxicity in real time of continues cell culture during 40 hours of the compound treatment was used to screen Tox21 10K library compounds in HepG2 cells. CellTox Green Cytotoxicity Assay is a nonlytic, homogeneous, biofluorescent method to measure cytotoxicity in cell culture after experimental manipulation. The assay system uses a proprietary asymmetric cyanine dye that is excluded from viable cells but preferentially stains the dead cell's DNA. […] Viable cells produce no appreciable increases in fluorescence. Therefore, the fluorescence signal produced by the binding interaction with dead cell DNA is proportional to cytotoxicity.
The mixture of HepG2 cell suspension and reagents were dispensed at 600cells/6 ul/well in 1536-well tissue culture treated black solid bottom plates using a Multidrop dispenser. After the assay plates were incubated at a 37 C/5% CO2 incubator for 5 hours, 23 nL of compounds dissolved in DMSO, positive and negative controls was transferred to the assay plate by a pintool work station. The plates were incubated at 37 C for 40 hours. The fluorescence intensity were measured at 0h, 8h, 16h, 24h, 32h and 40h time points using ViewLux plate reader during compound treatment.
Potency is read from the fitted curve at half-maximal effect.

**Q.** Which Potency does the source give for `CCOP(=O)(SC(C)CC)N1CCSC1=O` (stereo not given) here?
**A.** inactive

**Q.** Which Potency does the source give for `COC1CC(=C(c2cccs2)c2cccs2)C[N+](C)(C)C1` (stereo not given) here?
**A.** inactive

**Q.** For `CCCCCCCCP(=O)(O)O`, which Potency is on record?
**A.** inactive

**Q.** For `CCCCCCCCn1sccc1=O`, which Potency is on record?
**A.** 43.7 µM (active) and 22.9 µM (active)

**Q.** For `C[Si](Cn1cncn1)(c1ccc(F)cc1)c1ccc(F)cc1`, which Potency is on record?
**A.** 50.6 µM (active) and 49 µM (active)

**Q.** With `C[CH2][Hg][S]c1ccccc1C(=O)O` as the molecule, how does the Potency read?
**A.** 3.09 µM (active) and 2.13 µM (active)

**Q.** For `Cc1cnc(C2=NC(C)(C(C)C)C(=O)N2)c(C(=O)O)c1` (stereo not given), which Potency is on record?
**A.** inactive

**Q.** For `C[N+]1(CCC(C(N)=O)(c2ccccc2)c2ccccc2)CCCCC1`, which Potency is on record?
**A.** inactive

**Q.** With `N#CC(C#N)=Cc1ccc(O)c(O)c1` as the molecule, how does the Potency read?
**A.** inactive

**Q.** With `O=C(Cc1ccccc1)OCCc1ccccc1` as the molecule, how does the Potency read?
**A.** inactive

**Q.** For `O=C1c2ccccc2C(=O)N1SC(Cl)(Cl)Cl`, which Potency is on record?
**A.** 24.2 µM (active) and 12.3 µM (active)

**Q.** Which Potency does the source give for `Nc1cccc2ccccc12` here?
**A.** inactive

**Q.** Which Potency does the source give for `CC(Cc1ccccc1)NCc1ccccc1Cl` (stereo not given) here?
**A.** inactive

**Q.** With `O=C(N[C@H]1CN2CCC1CC2)c1ccc2c(c1)OCCO2` as the molecule, how does the Potency read?
**A.** inactive

**Q.** With `CCOC(=O)c1cncn1C(C)c1ccccc1` (stereo not given) as the molecule, how does the Potency read?
**A.** inactive

**Q.** Which Potency does the source give for `O=C(O)c1cc(Cl)ccc1Cl` here?
**A.** inactive

**Q.** With `CC(C)CCON=O` as the molecule, how does the Potency read?
**A.** inactive

**Q.** Which Potency does the source give for `CCOP(=S)(OCC)SCSc1cc(Cl)ccc1Cl` here?
**A.** inactive

**Q.** For `CCCCC(CC)COC(=O)c1c(Br)c(Br)c(Br)c(Br)c1C(=O)OCC(CC)CCCC` (stereo not given), which Potency is on record?
**A.** inactive

**Q.** For `C[C@]12C=CC3=C4CCC(=O)C=C4CC[C@H]3[C@@H]1CC[C@@H]2O`, which Potency is on record?
**A.** inactive

**Q.** For `Cc1nnc(-c2ccccc2)c(=O)n1N`, which Potency is on record?
**A.** inactive

**Q.** With `CN1CC[C@]23c4c5ccc(O)c4O[C@H]2[C@@H](O)CC[C@H]3[C@H]1C5` as the molecule, how does the Potency read?
**A.** inactive

**Q.** For `FC(Cl)(Cl)C(F)(Cl)Cl`, which Potency is on record?
**A.** inactive

**Q.** For `CCCCC(CC)CO[N+](=O)[O-]` (stereo not given), which Potency is on record?
**A.** inactive

**Q.** With `CCC1(C2=NCCN2)Cc2ccccc2O1` (stereo not given) as the molecule, how does the Potency read?
**A.** inactive

**Q.** For `CCOC(=O)NC(O)C(Cl)(Cl)Cl` (stereo not given), which Potency is on record?
**A.** inactive

**Q.** For `CCCCCCCCCCCCN=C(N)N`, which cytotoxicity increase is on record?
**A.** -4.96% [at 2.72 µM]

**Q.** Which Potency does the source give for `NP(N)(=O)NC(=O)c1ccc(F)cc1` here?
**A.** inactive

**Q.** Which Potency does the source give for `CCCCCl` here?
**A.** inactive

**Q.** With `Clc1ccc2ccccc2c1` as the molecule, how does the Potency read?
**A.** inactive

**Q.** For `CC(C)CCCCCCCOC(=O)c1ccccc1C(=O)OCCCCCCCC(C)C`, which Potency is on record?
**A.** inactive

**Q.** With `C[C@H]1O[C@H](OC2[C@@H](O)[C@@H](O)C(O)[C@H](O)[C@H]2O)[C@@H](N)C[C@@H]1N=C(N)C(=O)O` (stereo not given in full) as the molecule, how does the Potency read?
**A.** inactive

**Q.** Which Potency does the source give for `CC(C)(C)N(NC(=O)c1ccc(Cl)cc1)C(=O)c1ccccc1` here?
**A.** inactive

**Q.** For `COc1cc(CC#N)cc(OC)c1OC`, which Potency is on record?
**A.** inactive

**Q.** Which Potency does the source give for `O=C=NC1CCCCC1` here?
**A.** inactive

**Q.** With `Oc1cccc(Cl)c1` as the molecule, how does the Potency read?
**A.** inactive

**Q.** With `CC(C)(C)NCC(O)c1ccccc1Cl` (stereo not given) as the molecule, how does the Potency read?
**A.** inactive

**Q.** For `CCOP(=S)(OCC)Oc1ccc(S(C)=O)cc1` (stereo not given), which Potency is on record?
**A.** inactive

**Q.** With `C[C@]12CC[C@H]3[C@@H](CCC4=CC(=O)CC[C@@H]43)[C@@H]1CC[C@@H]2OC(=O)CCc1ccccc1` as the molecule, how does the Potency read?
**A.** inactive

**Q.** With `C=C(C)C(=O)OCCCCOC(=O)C(=C)C` as the molecule, how does the Potency read?
**A.** inactive

— PubChem BioAssay (Tox21)
